Holding throughout (experiment): NCI-60 one-dose screen, 48 h (100 = growth as untreated, 0 = no growth, -100 = all killed)
Common to all, as to details: 10 µM unless noted

Test [1] concerns DU-145 prostate.
The test system of test [2] is K-562 leukemia.
Test [3] has as its system MALME-3M melanoma.
The test system of test [4] is MDA-MB-231 breast.
Test [5] has as its system RXF 393 renal.
The test system of test [6] is SF-268 CNS.
The subject of test [7] is SF-295 CNS.
In test [8] the test system is SF-539 CNS.
In test [9] the test system is UACC-257 melanoma.
The subject of test [10] is M14 melanoma.
Test [11] deals with HCT-15 colon.
Test [12] deals with HT29 colon.
For test [13], the system named is SNB-75 CNS.
Test [14] concerns SNB-19 CNS.
The subject of test [15] is U251 CNS.
The subject of test [16] is PC-3 prostate.
Test [17] relates to UACC-62 melanoma.
Test [18] has as its system LOX IMVI melanoma.
In test [19] the test system is SK-MEL-28 melanoma.
Test [20] concerns SK-MEL-5 melanoma.

The record followed here is PubChem BioAssay (NCI).

SMILES strings stand for the structures. Values joined by “and” are separate entries in the source; they are usually repeats but may differ in a detail not shown here. Equal entries are not always repeated. About 83,000 compounds went through this panel and 20% of them were active in at least one assay; those are over-represented in the sample as a whole.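 Method: cells in 96-well plates; compound added at one concentration; 48 h incubation; percent growth measured; values under 10 scored active.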 Active and inactive are the calls of the source.

For `C#CCOC(=O)Nc1ccccc1`, the growth in [1] is 106% (inactive); in test [2], 96.9% (inactive); in test [3], 115% (inactive); in [4], 116% (inactive); in test [5], 124% (inactive); in [6], 105% (inactive). The growth in test [7] was 107% (inactive); in test [8], 97.5% (inactive); in test [9], 93.7% (inactive); in test [10], 103% (inactive); in [11] it was 99.6% (inactive); in [12] it was 112% (inactive). Further, the growth in [13] is 91.2% (inactive); in [14], 111% (inactive); in test [15], 98.2% (inactive); in test [16], 96.7% (inactive); in test [17], 104% (inactive); in test [18] it was 99.2% (inactive). Moreover, the growth in [19] was 103% (inactive).

`O=c1n(CC2CO2)c(=O)n(CC2CO2)c(=O)n1CC1CO1` (stereo not given): the growth was 25.7% (inactive) in test [1]; 81.3% (inactive) in [2]; 70.7% (inactive) in [3]; 107% (inactive) in [4]; 64.2% (inactive) in test [5]; 47.9% (inactive) in test [6]. The growth in test [7] is 13.9% (inactive); in test [8], 28.6% (inactive); in [9] it was 61.4% (inactive); in test [10] it was 61.9% (inactive); in test [11] it was 75.9% (inactive); in test [12], 70.3% (inactive). Moreover, the growth in [13] was 66.3% (inactive); in [14], 83.9% (inactive); in [15], 56.2% (inactive); in test [16], 71.4% (inactive); in [17], 66% (inactive); in test [19] it was 88.7% (inactive).

`CN(C)CC1CCCCCC(CN(C)C)C1=O` (stereo not given): the growth in [1] was 16.3% (inactive); in test [2], 0.401% (active); in test [3], -29.8% (active); in [4], 86.2% (inactive); in test [5], -5.99% (active); in test [6], 97% (inactive). Moreover, the growth in test [7] was 76.8% (inactive); in test [8], 113% (inactive); in [9], 53.1% (inactive); in test [10], 77.4% (inactive); in [11], 7.44% (active); in test [12] it was 31.8% (inactive). For the same molecule, the growth in test [13] is 98.4% (inactive); in test [14], 108% (inactive); in test [15], 89% (inactive); in [16], 86.7% (inactive); in test [20] it was 104% (inactive); in [17], 91.9% (inactive). The growth in test [18] was 81.3% (inactive); in test [19] it was 94.8% (inactive).

Take `CC1=C/C(O)CC(=O)Cc2nc(co2)C(=O)N2CCC=C2C(=O)OC(C(C)C)C(C)/C=C\C(=O)NC/C=C\1` (stereo not given): the growth in test [1] was 90.7% (inactive); in test [2], 48.4% (inactive); in [3], 125% (inactive); in test [4] it was 98.6% (inactive); in test [5], 93.6% (inactive); in [6], 93.3% (inactive). Further, the growth in test [7] is 101% (inactive); in [8], 104% (inactive); in [9] it was 75.4% (inactive); in [10], 15.4% (inactive); in test [11], 90.1% (inactive); in [12], 76.7% (inactive). Further, the growth is 80.8% (inactive) in test [13]; 89.8% (inactive) in test [14]; 92.9% (inactive) in test [15]; 71.5% (inactive) in test [16]; 96.7% (inactive) in test [20]; 84.9% (inactive) in test [17]. Besides, the growth in [19] was 32.6% (inactive).

For `O=C1C=C(Nc2ccccc2)c2ccccc2C1=O`, the growth in test [1] is 21.2% (inactive) and 97.3% (inactive); in test [2] it was 54.7% (inactive) and 98.7% (inactive); in test [3] it was 70.1% (inactive) and 71% (inactive); in test [4] it was 69.1% (inactive) and 59.7% (inactive); in [5], 96.7% (inactive); in test [6] it was 80.3% (inactive) and 92.8% (inactive). For the same molecule, the growth in test [7] was 61.1% (inactive) and 105% (inactive); in test [8], 44.4% (inactive) and 105% (inactive); in test [9] it was 88.7% (inactive) and 97.9% (inactive); in test [10] it was 47% (inactive) and 107% (inactive); in test [11], 14.4% (inactive) and 88.9% (inactive); in [12], 103% (inactive) and 119% (inactive). Besides, the growth is 23.5% (inactive) in [13]; 45.3% (inactive) and 95.2% (inactive) in test [14]; 96.6% (inactive) in test [15]; 53.8% (inactive) and 76.8% (inactive) in test [16]; 74.2% (inactive) in test [20]; 4.24% (active) and 97.1% (inactive) in [17]. For the same molecule, the growth was 71.6% (inactive) in test [18]; 105% (inactive) and 114% (inactive) in test [19].

Consider `CC1(C)COC(=S)N1`, for which the growth is 114% (inactive) in test [1]; 91.7% (inactive) in test [2]; 104% (inactive) in [3]; 96.5% (inactive) in test [4]; 98.8% (inactive) in test [5]; 107% (inactive) in test [6]. In addition, the growth is 98.4% (inactive) in test [7]; 107% (inactive) in test [8]; 99.6% (inactive) in test [9]; 101% (inactive) in test [10]; 103% (inactive) in test [11]; 104% (inactive) in test [12]. The growth is 87.4% (inactive) in test [13]; 107% (inactive) in [14]; 101% (inactive) in test [15]; 100% (inactive) in [16]; 93% (inactive) in [17]; 99.9% (inactive) in test [18]. Moreover, the growth in test [19] is 104% (inactive).

For the molecule `CCCCNc1ccc(Nc2ccccc2)cc1`, the growth in test [1] was 84% (inactive); in [2] it was 48.9% (inactive); in test [3] it was 54.8% (inactive); in test [4], 64.4% (inactive); in test [5], 83.9% (inactive); in test [6], 110% (inactive). Besides, the growth in test [7] was 56.3% (inactive); in [8], 83.8% (inactive); in test [9], 62.7% (inactive); in [10], 87.5% (inactive); in test [11], 94.6% (inactive); in test [12], 51.5% (inactive). Further, the growth in test [13] was 84.2% (inactive); in test [14], 76.4% (inactive); in test [15] it was 34.8% (inactive); in test [16], 50.8% (inactive); in test [17], 60.6% (inactive); in [19] it was 94.9% (inactive).

Take `CC(=O)OCC1OC(OC(C)=O)C(OC(C)=O)C(OC(C)=O)C1OC(C)=O` (stereo not given): the growth in [1] is 107% (inactive) and 102% (inactive); in test [2], 111% (inactive) and 95.9% (inactive); in [3], 99.8% (inactive); in test [4], 124% (inactive) and 109% (inactive); in [5], 102% (inactive) and 106% (inactive); in test [6] it was 108% (inactive) and 99% (inactive). Also, the growth in [7] was 98.2% (inactive); in test [8], 99.6% (inactive) and 103% (inactive); in test [9], 95.4% (inactive) and 101% (inactive); in [10], 99.6% (inactive) and 103% (inactive); in [11] it was 98.2% (inactive) and 104% (inactive); in test [12], 110% (inactive) and 115% (inactive). The growth in test [13] was 67.1% (inactive) and 98.6% (inactive); in test [14], 102% (inactive) and 106% (inactive); in test [15] it was 95.6% (inactive) and 96% (inactive); in [16], 105% (inactive) and 104% (inactive); in test [20] it was 102% (inactive) and 100% (inactive); in test [17], 109% (inactive) and 99.9% (inactive). Further, the growth in [19] was 103% (inactive) and 109% (inactive).

Consider `CC(C)(O)C(=O)O`, for which the growth was 94.5% (inactive) in test [1]; 123% (inactive) in test [2]; 88.4% (inactive) in [3]; 86.4% (inactive) in test [4]; 113% (inactive) in [5]; 103% (inactive) in [6]. For the same molecule, the growth in [7] is 103% (inactive); in [8] it was 101% (inactive); in [9] it was 99.8% (inactive); in [10], 101% (inactive); in test [11], 105% (inactive); in [12] it was 104% (inactive). In addition, the growth in test [13] is 94.6% (inactive); in [14] it was 103% (inactive); in [15], 97.9% (inactive); in test [16] it was 98.2% (inactive); in test [20], 103% (inactive); in test [17], 103% (inactive). Further, the growth is 101% (inactive) in [18] and 104% (inactive) in test [19].

For `CCCCOC(=O)/C=C\C(=O)NC(N)=O`, the growth is 91.1% (inactive) in test [1]; 82.3% (inactive) in test [2]; 92.3% (inactive) in test [3]; 75.5% (inactive) in test [4]; -13.6% (active) in test [5]; 96.6% (inactive) in [6]. Moreover, the growth was 103% (inactive) in test [7]; 95.7% (inactive) in test [8]; 77.8% (inactive) in test [9]; 92.1% (inactive) in [10]; 90.8% (inactive) in test [11]; 97% (inactive) in test [12]. Besides, the growth in test [13] was 95.9% (inactive); in test [14], 91.4% (inactive); in test [15], 96.4% (inactive); in test [16], 83% (inactive); in test [20], 99.8% (inactive); in [17], 79.1% (inactive). In test [19], the growth is 97.6% (inactive).

In the case of `Cc1cc2ccccc2cn1`, the growth in test [1] was 114% (inactive) and 122% (inactive); in [2], 118% (inactive) and 102% (inactive); in test [3], 101% (inactive) and 100% (inactive); in test [4], 97.9% (inactive) and 107% (inactive); in test [5] it was 104% (inactive); in test [6], 101% (inactive) and 134% (inactive). Also, the growth in test [7] was 100% (inactive) and 90.3% (inactive); in test [8] it was 102% (inactive) and 98.7% (inactive); in [9], 97.3% (inactive); in [10], 107% (inactive) and 111% (inactive); in test [11], 104% (inactive) and 105% (inactive); in test [12] it was 109% (inactive) and 102% (inactive). For the same molecule, the growth in test [13] is 92.9% (inactive) and 83.1% (inactive); in test [14], 95.3% (inactive) and 97.7% (inactive); in test [15], 99.4% (inactive) and 103% (inactive); in [16], 95.3% (inactive) and 96% (inactive); in [20] it was 101% (inactive) and 109% (inactive); in test [17], 92.5% (inactive) and 95.2% (inactive). Moreover, the growth in [19] is 109% (inactive) and 200% (inactive).
